In ChEMBL document CHEMBL4513141, “CO-ADD screening of NIH (USA) - Clinical Collection” (2021) one finds Inhibition data, which are given here for 31 compounds.

Potency and affinity values are given separately.

The subject of the assay is Cryptococcus neoformans. The following applies: Concentration 20 uM; ASSAY_TEST Inhibition of Fungal Growth; detection method Resazurin; Absorption (OD600-OD570); plate type 384well; NBS; CORNING #3640. A general note: Resazurin is reduced to fluorescent resorufin, in cell work by metabolically active cells.
A word on the Inhibition: it is the drop in the measured response relative to a control, in per cent. `CCCNCC(O)COc1ccccc1C(=O)CCc1ccccc1` (stereo unspecified) [PROPAFENONE]: the Inhibition is listed as -5.76%.
The result for `CCc1nn(CCCN2CCN(c3cccc(Cl)c3)CC2)c(=O)n1CCOc1ccccc1.Cl` [NEFAZODONE HYDROCHLORIDE] reads -2.69%; that for `Cl.O.O=C(c1ccc(F)cc1)C1CCN(CCn2c(=S)[nH]c3ccccc3c2=O)CC1`, 0.24%; that for `CN(C)CCCN1c2ccccc2Sc2ccc(Cl)cc21.Cl` [CHLORPROMAZINE HYDROCHLORIDE], 2.71%.
For `O=C(CCCN1CC=C(n2c(=O)[nH]c3ccccc32)CC1)c1ccc(F)cc1` [DROPERIDOL], the Inhibition is -8.67%.
Next, `CCC(=O)OCC(=O)[C@@]1(OC(=O)CC)[C@@H](C)C[C@H]2[C@@H]3CCC4=CC(=O)C=C[C@]4(C)[C@@]3(Cl)[C@@H](O)C[C@@]21C` [BECLOMETHASONE DIPROPIONATE]: 1.67%.
Next, `Cl.O=C1[C@H]2CCCC[C@H]2C(=O)N1CCCCN1CCN(c2nsc3ccccc23)CC1`: -7.18%; `CC(=O)S[C@@H]1CC2=CC(=O)CC[C@]2(C)[C@H]2CC[C@@]3(C)[C@@H](CC[C@@]34CCC(=O)O4)[C@H]12` [SPIRONOLACTONE]: -2.8%.
Regarding `O=C(O[C@H]1[C@H](Oc2ccccc2COC(=O)C2(O)C=CCCC2=O)O[C@H](CO)[C@@H](O)[C@@H]1O)c1ccccc1` (stereo partly specified) [TREMULACIN], the Inhibition is reported as -9.11%.
Next, `Cl.Nc1nc2ccc(OC(F)(F)F)cc2s1`: -9.1%; `Cl.Clc1ccc2nsnc2c1NC1=NCCN1` [TIZANIDINE HYDROCHLORIDE]: -1.24%; `Cl.Clc1ccccc1CN1CCc2sccc2C1` [TICLOPIDINE HYDROCHLORIDE]: -6.79%.
Next, `Cc1cccc(Nc2ccncc2S(=O)(=O)NC(=O)NC(C)C)c1` [TORSEMIDE]: 0.39%; `COc1ccc(-c2cc(=O)c3c(OC)c(OC)c(OC)c(OC)c3o2)cc1OC` [NOBILETIN]: -2.3%.
With `COCCOC(=O)C1=C(C)NC(C)=C(C(=O)OC(C)C)C1c1cccc([N+](=O)[O-])c1` (stereo unspecified) [NIMODIPINE], the Inhibition is reported as -7.18%.
On to `CCCN1CCCC[C@H]1C(=O)Nc1c(C)cccc1C.Cl` [ROPIVACAINE HYDROCHLORIDE], for which the Inhibition is reported as -6.59%.
The result for `COC1=CC(=O)C[C@@H](C)[C@]12Oc1c(Cl)c(OC)cc(OC)c1C2=O` [GRISEOFULVIN] reads -0.94%; that for `CCOC(=O)N1CCC(=C2c3ccc(Cl)cc3CCc3cccnc32)CC1` [LORATADINE], -7.17%; that for `CCC(C)(C)C(=O)O[C@H]1C[C@@H](C)C=C2C=C[C@H](C)[C@H](CC[C@@H]3C[C@@H](O)CC(=O)O3)[C@H]21` [SIMVASTATIN], 3.41%.
The result for `CC(=O)CCCCn1c(=O)c2c(ncn2C)n(C)c1=O` [PENTOXIFYLLINE] reads -7.44%.
Consider `CC(C)[C@H]1CC[C@H](C(=O)N[C@H](Cc2ccccc2)C(=O)O)CC1` [NATEGLINIDE], for which the Inhibition is -0.58%.
In the case of `C#C[C@]1(O)CC[C@H]2[C@@H]3CCc4cc(O)ccc4[C@H]3CC[C@@]21C` [ETHINYL ESTRADIOL], the Inhibition was -5.67%.
Next, `CCC1(c2ccccc2)C(=O)NCNC1=O` [PRIMIDONE]: 0.81%; `Cc1ccc(N(CC2=NCCN2)c2cccc(O)c2)cc1` [PHENTOLAMINE]: -2.31%.
In the case of `O=c1c(O[C@@H]2O[C@H](CO)[C@@H](O)[C@H](O)[C@H]2O)c(-c2ccc(O)c(O)c2)oc2cc(O)cc(O)c12` [ISOQUERCETIN], the Inhibition turned out to be 3.22%.
Next, `C=C1/C(=C\C=C2/CCC[C@]3(C)[C@@H]([C@H](C)/C=C/[C@@H](O)C4CC4)CC[C@@H]23)C[C@@H](O)C[C@@H]1O` [CALCIPOTRIENE]: 0.21%.
The result for `Nc1ncnc2c1ncn2[C@@H]1O[C@H](CO)C[C@@H]1O.O` reads -7.2%; that for `CC1CCN(CCCC(=O)c2ccc(F)cc2)CC1.Cl`, -4.29%.
Take `CCN1CCC[C@H]1CNC(=O)c1cc(S(N)(=O)=O)ccc1OC` [LEVOSULPIRIDE]: the Inhibition came out at 2.98%.
Turning to `CN1CCc2cc(Cl)c(O)cc2[C@@H](c2ccccc2)C1.Cl`, the Inhibition is on record as -7.18%.
Next, `CC(C)[N+](C)(CCOC(=O)C1c2ccccc2Oc2ccccc21)C(C)C.[Br-]` [PROPANTHELINE BROMIDE]: -1.43%.
